Several values for one entry are separate records, joined by “and”; a condition that tells them apart may be missing. Equal values may be shown once. Unmarked numbers belong to inactive results. Results filed as inconclusive are left out. Activity calls are given as the source filed them. Calls come from the whole dose curve; as a rule, active = well fitted curve in the direction sought with a large enough effect; inconclusive = small, poorly fitted or top-dose-only effect, or another doubt; inactive = no such curve, though single readings can be large; an effect the other way counts as inactive or inconclusive. Peptide text beside a SMILES is read from it.
System: not listed separately
Test: qHTS assay for environmental chemicals that activate the Aryl hydrocarbon Receptor (AhR) signaling pathway (AID 651777); note: nearly all actives have a fitted effect of over 15% in size; note: potency is the fitted concentration of half-maximal effect; for activation: % of control where 0% means no effect
Settings: 1A2-DRE human hepatoma cells, luciferase, 24 h; activation: stronger effect = higher value
Procedure, shortened: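 Following a 24 hr incubation with test chemicals at 37 C and 5% CO2, 1A2-DRE human hepatoma cells received One-Glo reagent; after 30 min at room temperature, luciferase output reflected CYP1A2 induction via AhR.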
`Nc1nc(Cl)nc2c1ncn2[C@H]1C[C@H](O)[C@@H](CO)O1` gave an activation of 1.52%. In the case of `Nc1ccc(S(N)(=O)=O)cc1`, the activation is reported as -0.82%. Compound `CNC[C@H](O)c1ccc(O)c(O)c1` has an activation of -0.576%. In the case of `CC(=O)Nc1ccc(O)cc1`, the activation is reported as 1.7% and -0.186%. With `Cc1cc(O)c2c(c1)C(=O)c1cc(O)cc(O)c1C2=O` the Potency was 44.7 µM (active). With `COC(=O)[C@H](Cc1ccccc1)NC(=O)[C@@H](N)CC(=O)O` (H-Asp-Phe-OMe) the activation was -1.45% and -0.834%. With `CS(=O)(=O)OCCCCOS(C)(=O)=O` the activation was 2.49% and 0.0953% and 0.509%. For `Cc1ccc(C)c(OCCCC(C)(C)C(=O)O)c1`, the activation was -0.112% and 1.21%. For `CCc1nc(N)nc(N)c1-c1ccc(Cl)cc1`, the activation was 1.47% and 0.312%. For `N[C@@H](Cc1cc(I)c(Oc2cc(I)c(O)c(I)c2)c(I)c1)C(=O)O`, the Potency was 44.7 µM (active). In the case of `CCCc1cc(=O)[nH]c(=S)[nH]1`, the activation is reported as 0.594% and 1.79%. `CC1(C)NC(=O)N(c2ccc([N+](=O)[O-])c(C(F)(F)F)c2)C1=O` showed an activation of 1.77%. For `O=c1c(O)c(-c2ccc(O)cc2O)oc2cc(O)cc(O)c12`, the activation was 4.65%. `CCCCC(CC)COC(=O)C(C#N)=C(c1ccccc1)c1ccccc1` (stereo not given) gave an activation of 0.749%. `CN(C)c1ccc2nc3ccc(=[N+](C)C)cc-3sc2c1` gave an activation of -2.65%. In the case of `COc1cc(OC)c(C(=O)CCCN2CCCC2)c(OC)c1`, the activation is reported as -1.93%.

Biological target: Peroxisome proliferator-activated receptor alpha (Homo sapiens) (UniProt Q07869)
Sequence (Q07869 whole entry, looked up): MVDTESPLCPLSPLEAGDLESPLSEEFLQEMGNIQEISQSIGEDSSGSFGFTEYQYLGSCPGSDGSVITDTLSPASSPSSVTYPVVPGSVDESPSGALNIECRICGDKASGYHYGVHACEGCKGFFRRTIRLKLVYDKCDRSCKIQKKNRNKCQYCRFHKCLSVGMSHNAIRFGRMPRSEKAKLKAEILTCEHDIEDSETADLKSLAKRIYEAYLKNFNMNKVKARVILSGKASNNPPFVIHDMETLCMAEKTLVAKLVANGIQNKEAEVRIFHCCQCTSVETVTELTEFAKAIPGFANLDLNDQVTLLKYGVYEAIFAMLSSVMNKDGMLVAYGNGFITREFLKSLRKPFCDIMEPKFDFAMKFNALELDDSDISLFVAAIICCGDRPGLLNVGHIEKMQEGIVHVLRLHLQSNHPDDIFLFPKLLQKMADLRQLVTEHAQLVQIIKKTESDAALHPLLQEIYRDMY
Test: qHTS assay for small molecule agonists of the peroxisome proliferator-activated receptor alpha (PPARalpha) signaling pathway (AID 651778); note: % of control where 0% means no effect
Settings: PathHunter PPARalpha complementation, chemiluminescence, 6 h; stronger effect = higher value
Procedure, shortened: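 Chemiluminescence from complemented enzyme reported PPARalpha activation in cells after 6 hr of compound treatment at 37 C. The detection reagent was incubated for 60 min at room temperature, and compounds were scored as agonists.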
`Nc1nc(Cl)nc2c1ncn2[C@H]1C[C@H](O)[C@@H](CO)O1` showed a max response of -0.979%. Work on `Nc1ccc(S(N)(=O)=O)cc1` yielded a max response of 3.64%. Compound `CNC[C@H](O)c1ccc(O)c(O)c1` has a max response of -0.497%. For `Cc1cc(O)c2c(c1)C(=O)c1cc(O)cc(O)c1C2=O`, the max response was -5.19% and -6.73%. With `COC(=O)[C@H](Cc1ccccc1)NC(=O)[C@@H](N)CC(=O)O` (H-Asp-Phe-OMe) the max response was -1.47% and -4.11%. Compound `CC(=O)N1CCN(c2ccc(OC[C@H]3CO[C@](Cn4ccnc4)(c4ccc(Cl)cc4Cl)O3)cc2)CC1` has a max response of -0.168%. For `CS(=O)(=O)OCCCCOS(C)(=O)=O`, the max response was -1.17% and -9.71% and -0.247%. With `Cc1ccc(C)c(OCCCC(C)(C)C(=O)O)c1` the max response was 0.635% and 1.7%. For `CCc1nc(N)nc(N)c1-c1ccc(Cl)cc1`, the max response was -1.61% and -1.39%. For `COc1c2occc2cc2ccc(=O)oc12`, the max response was -3.1% and -0.368%. `N[C@@H](Cc1cc(I)c(Oc2cc(I)c(O)c(I)c2)c(I)c1)C(=O)O` showed a max response of -3.72%. For `CCCc1cc(=O)[nH]c(=S)[nH]1`, the max response was -4.59% and -0.354%. `CC1(C)NC(=O)N(c2ccc([N+](=O)[O-])c(C(F)(F)F)c2)C1=O` showed a max response of -2.93%. `O=c1c(O)c(-c2ccc(O)cc2O)oc2cc(O)cc(O)c12` gave a max response of -3.16%. With `c1ccc2[nH]c(-c3cscn3)nc2c1` the max response was -1.63% and -0.401%. With `CCCCC(CC)COC(=O)C(C#N)=C(c1ccccc1)c1ccccc1` (stereo not given) the max response was -1.78%. Compound `CN(C)c1ccc2nc3ccc(=[N+](C)C)cc-3sc2c1` has a max response of -7.81%. `COc1cc(OC)c(C(=O)CCCN2CCCC2)c(OC)c1` showed a max response of -0.755%.

Biological target: Nuclear receptor ROR-gamma (Homo sapiens) (UniProt P51449)
Sequence (P51449 whole entry, looked up): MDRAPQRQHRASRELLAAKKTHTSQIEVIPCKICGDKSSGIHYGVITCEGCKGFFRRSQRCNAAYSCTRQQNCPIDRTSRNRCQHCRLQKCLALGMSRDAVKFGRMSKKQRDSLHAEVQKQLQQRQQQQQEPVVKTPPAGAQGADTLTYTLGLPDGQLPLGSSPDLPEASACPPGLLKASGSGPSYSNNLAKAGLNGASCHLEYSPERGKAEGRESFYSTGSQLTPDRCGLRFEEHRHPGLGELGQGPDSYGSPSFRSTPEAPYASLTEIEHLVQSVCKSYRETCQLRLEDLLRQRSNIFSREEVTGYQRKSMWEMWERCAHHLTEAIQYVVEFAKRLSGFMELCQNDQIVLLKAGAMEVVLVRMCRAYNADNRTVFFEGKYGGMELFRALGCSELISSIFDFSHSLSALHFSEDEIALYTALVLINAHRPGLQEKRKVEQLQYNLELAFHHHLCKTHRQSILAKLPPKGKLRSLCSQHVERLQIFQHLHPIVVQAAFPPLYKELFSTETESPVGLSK
Test: qHTS assay for small molecule antagonists of the retinoid-related orphan receptor gamma (ROR-gamma) signaling pathway (AID 651802);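 note: CHO cells with doxycycline-induced ROR-gamma expression; % is set by controls: 0 for no effect and ±100 for the full control effect; nearly all actives have a fitted effect of over 60% in size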
Settings: ROR-gamma antagonist cell reporter assay; series mostly up to 92.2 µM; activity change, negative = inhibition: at the top concentration
Procedure, shortened: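 Steps: cells dispensed; compound or DMSO transferred by pin tool; doxycycline added to induce the ROR response element-driven luciferase; plates held 16hr at 37C; ONE-Glo added and luminescence measured.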
With `COC(=O)[C@H](Cc1ccccc1)NC(=O)[C@@H](N)CC(=O)O` (H-Asp-Phe-OMe) the “activity change, negative = inhibition” value was 19.6%. In the case of `CS(=O)(=O)OCCCCOS(C)(=O)=O`, the outcome is reported as “inactive”. For `Cc1ccc(C)c(OCCCC(C)(C)C(=O)O)c1`, the “activity change, negative = inhibition” value was -0.771%. For `NS(=O)(=O)c1cc(C(=O)O)c(NCc2ccco2)cc1Cl`, the “activity change, negative = inhibition” value was -2.24%. With `CCCc1cc(=O)[nH]c(=S)[nH]1` the “activity change, negative = inhibition” value was 10.5%. For `c1ccc2[nH]c(-c3cscn3)nc2c1`, the “activity change, negative = inhibition” value was 128%.

Biological target: Tyrosine-protein kinase Yes (Homo sapiens) (UniProt P07947)
Sequence (P07947 whole entry, looked up): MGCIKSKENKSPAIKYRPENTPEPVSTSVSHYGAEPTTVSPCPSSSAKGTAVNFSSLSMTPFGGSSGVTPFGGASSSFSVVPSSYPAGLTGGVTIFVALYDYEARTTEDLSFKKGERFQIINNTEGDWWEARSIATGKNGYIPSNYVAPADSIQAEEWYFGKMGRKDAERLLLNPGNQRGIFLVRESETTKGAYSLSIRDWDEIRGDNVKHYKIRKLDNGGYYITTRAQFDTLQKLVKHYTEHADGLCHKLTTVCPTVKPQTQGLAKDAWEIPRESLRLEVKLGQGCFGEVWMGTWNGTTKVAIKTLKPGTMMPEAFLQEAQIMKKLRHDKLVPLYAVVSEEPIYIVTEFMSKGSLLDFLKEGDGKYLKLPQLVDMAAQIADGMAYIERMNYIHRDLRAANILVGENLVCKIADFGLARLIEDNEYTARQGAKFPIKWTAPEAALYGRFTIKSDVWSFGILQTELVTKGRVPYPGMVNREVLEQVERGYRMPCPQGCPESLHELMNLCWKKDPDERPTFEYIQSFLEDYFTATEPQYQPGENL
Test: qHTS for small molecule inhibitors of Yes1 kinase: Primary Screen (AID 686947); note: nearly all actives have a fitted effect of over 60% in size; note: potency is the fitted concentration of half-maximal effect;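 for activity change, negative = inhibition: plate controls were DMSO with enzyme for no effect and no-enzyme DMSO wells for full effect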
Settings: Yes1 kinase biochemical qHTS inhibition; series mostly up to 76.9 µM; activity change, negative = inhibition: at the top concentration
Procedure, shortened: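 ADP-Glo luminescence reports ADP formed by 4 nM Yes1 phosphorylating poly(E4Y) (0.3 mg/mL) with 0.1 mM ATP for 60 min at room temperature, following 20 min compound preincubation; normalised between DMSO wells with and without enzyme.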
In the case of `Nc1nc(Cl)nc2c1ncn2[C@H]1C[C@H](O)[C@@H](CO)O1`, the Potency is reported as 79.3 µM (active). With `Cc1cccc(-c2[nH]ncc2-c2ccc3ncccc3n2)n1` the Potency was 2.92 µM (active) and 2.23 µM (active). In the case of `Nc1cccc2c1CN(C1CCC(=O)NC1=O)C2=O` (stereo not given), the “activity change, negative = inhibition” value is reported as -7.96% [at 154 µM]. With `CCN(CCO)CCCC(C)Nc1ccnc2cc(Cl)ccc12` (stereo not given) the “activity change, negative = inhibition” value was 11.4%. For `CCOC(=O)C1=C(O)C(=O)N(Cc2ccccc2)C1`, the “activity change, negative = inhibition” value was -15.2%. With `CCN(CC)CCOc1ccc(Nc2ncc3cc(-c4c(Cl)cccc4Cl)c(=O)n(C)c3n2)cc1` the Potency was 9.72e-06 µM (active). In the case of `CC(C)C[C@H](NC(=O)[C@H](Cc1ccccc1)NC(=O)c1cnccn1)B(O)O`, the “activity change, negative = inhibition” value is reported as -2.48%. In the case of `CCOC(=O)C(C)Oc1cccc2c(=O)n(CC(=O)Nc3ccc4c(c3)OCCO4)ccc12` (stereo not given), the “activity change, negative = inhibition” value is reported as 45.7%. For `Oc1ccc(-c2nc(-c3ccc(F)cc3)c(-c3ccncc3)[nH]2)cc1`, the Potency was 17.3 µM (active). For `O=C(NOCC1CC1)c1ccc(F)c(F)c1Nc1ccc(I)cc1Cl`, the “activity change, negative = inhibition” value was 14.4%. For `NS(=O)(=O)c1cc(C(=O)O)c(NCc2ccco2)cc1Cl`, the “activity change, negative = inhibition” value was 2.61%. With `C[C@@H](N)C1CCC(C(=O)Nc2ccncc2)CC1` (stereo not given in full) the “activity change, negative = inhibition” value was -4.11%. With `O=Nc1c(-c2c(O)[nH]c3cc(Br)ccc23)[nH]c2ccccc12` the Potency was 0.154 µM (active). For `Cc1cccc(C#Cc2ccccc2)n1`, the “activity change, negative = inhibition” value was -1.8%. With `S=c1nc[nH]c2nc[nH]c12` the “activity change, negative = inhibition” value was 2.83% [at 154 µM].
